The text below walks through data of PubChem BioAssay.

Values without a mark were called inactive.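 The calls were made as follows, unless noted: active = viability at or below 27.92% in each of two runs, the all-compound median minus 4 SD; inconclusive = no clear call, values can overlap the other calls; inactive = the rest.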 Records with an inconclusive call do not appear.

In general, viability refers to a read-out of living cells in per cent, often relative to untreated cells.

The first test is described as follows: doxorubicin toxicity protection in MRP-1 cells – H69AR cells, CellTiter-Glo, duplicate, MRP-1 activator project, pilot screen (AID 807;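 active = viability increase at or above a cutoff of the median across tested compounds plus 3 SD, cut at about 8.5% in these data, passing the limit was not always enough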;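 also: compound pretreatment 18-22 h then 72 h combined with doxorubicin; 0% = doxorubicin alone and 100% = vehicle without doxorubicin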). To be noted: H69AR viability with doxorubicin, CellTiter-Glo luminescence; at 10 µM; stronger effect = higher value.
With `CCOCCCNC(=O)CN1CCN(Cc2ccccc2C)C1=O`, the viability increase was 0.02%.
Take `CCN1C(=O)c2cccc3c(NC(=O)c4ccc(S(=O)(=O)N(C)C)cc4)ccc1c23`: the viability increase is -5.59%.
Turning to `O=C(Nc1cccc2ccccc12)c1ccc(Br)o1`, the viability increase is -1.67%.
Consider `c1ccc(-c2cn3cccnc3n2)cc1`, for which the viability increase was 0.59%.

A further test can be described thus: viability of HCT116 without oncogenic beta-catenin – human colon tumor cells, pilot screen (AID 823;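 active = cell viability at or below a set limit in both duplicate runs, the limit being the all-compound median minus 4 SD, cut at about 23% in these data, passing the limit was not always enough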;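 also: 0% = wells killed by 20 µM Hyamine and 100% = untreated DMSO cell wells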). The note with it: HCT116 beta-catenin knockout viability, CellTiter-Glo, 60 h; at 10 µM; stronger effect = lower value. (ATP-based viability assays read luminescence as a measure of living cells.)
Take `COc1cccc(C2=NOC(C(=O)N3CCN(c4ccccc4)CC3)C2)c1OC` (centres undefined): the viability is 93.6%.
On the same count and under the same terms, in the case of `O=C(Nc1ccc2c(c1)OCO2)c1ccc(CN2CCOCC2)cc1` it was 71.3%.
For the compound `O=C(Cn1nc(Cc2ccncc2)c2ccccc2c1=O)N1CCc2ccccc2C1`, the viability was 103%.
Turning to `CCOCCCNC(=O)c1ccc2c(c1)N(Cc1ccccc1)C(=O)CS2=O` (centres undefined), the viability is 102%.
On the same count and under the same terms, in the case of `CS(=O)(=O)Nc1ccccc1C(=O)O` it was 94.9%.
With `CCOC(=O)N1CCC(Nc2ncnc3c2cnn3-c2ccc(C)cc2C)CC1`, the viability was 70.2%.
Same read-out and setting: in the case of `CC1(C)C(c2ccccc2)=NC(c2ccccc2)N1O` (centres undefined) it was 95.6%; in that of `O=C(CS(=O)(=O)Cc1ccccc1)Nc1nc2ccccc2s1`, 101%; in that of `CCOC(=O)N1CCN(C(=O)COc2ccc(S(=O)(=O)NC(C)C)cc2)CC1`, 96.2%.
Still for that read-out and setting: the same measure for `COc1ccc(N2CCN(CCNC(=O)CCS(=O)(=O)c3cccc4nsnc34)CC2)cc1`: 98.5%; for `COc1cccc(C2CC(=O)Nc3c2c(=O)n(C)c(=O)n3C)c1OC` (centres undefined): 98.9%; for `CCN1C(=O)c2ccccc2S(=O)c2ccc(C(=O)NC3CC3)cc21` (centres undefined): 97.6%.
As to `CCOC(=O)CCc1c(C)nc2cc(-c3ccc(F)cc3)[nH]n2c1=O`, the viability was 95.8%.
On the same count and under the same terms, the same measure for `CCC(C)(C(=O)NC1CCCC1)N(Cc1cccs1)C(C)=O` (centres undefined): 108%; for `COc1ccccc1NC(=O)C1(C)Cc2ccccc2C(=O)O1` (centres undefined): 107%; for `COC(=O)c1sc(NC(=O)COc2ccccc2OC)nc1C`: 102%.
On the same count and under the same terms, the same measure for `O=C(Nc1ccc2c(c1)OCCO2)NC1CCCCC1`: 86.8%; for `c1ccc2c(c1)nc(NCCN1CCOCC1)c1nncn12`: 103%.
Regarding `O=C(c1ccc(Br)cc1)N1CCN(S(=O)(=O)c2ccccc2)CC1`, the viability is 84.7%.
The same measure, in the same setting: in the case of `C/C=C/Cn1c(SCCCc2ccccc2)nc2c1c(=O)[nH]c(=O)n2C` it was 66.8%; in that of `O=c1c2ccccc2nc(SCc2nc(-c3ccccc3)no2)n1-c1ccc(F)cc1`, 72.2%.
On to `Cn1c(=O)c2c(nc3sccn32)n(C)c1=O`, for which the viability is 101%.
Take `CCCCOc1ccc(-c2ncc(Cl)cn2)cc1`: the viability was 86.9%.
In the case of `CCOC(=O)c1ccc(N2Cc3cc(C)c(C)cc3C2)cc1O`, the viability was 107%.
Take `O=C(CSc1nc(-c2ccco2)cc(C(F)(F)F)n1)NCCCn1ccnc1`: the viability was 98.6%.
Still for that read-out and setting: the same measure for `COc1cccc(NC(=O)CSc2nnc(Cc3cccn3C)n2-c2ccc(F)cc2)c1`: 88.9%; for `CCOC(=O)c1ccc(-n2c(C)nc3c(cnn3-c3ccccc3C)c2=O)cc1`: 94.4%.
The same measure, in the same setting: in the case of `CCOC(=O)C1=C(C)N(C)C(=O)NC1c1ccccc1OC` (centres undefined) it was 97.9%.
In the case of `Cc1ccc(CSc2nc3c(c(=O)[nH]2)CCC3)cc1`, the viability is 105%.
With `CCOC(=O)c1c(C)n(C)c2c(C)cc(O)c(OC(C)=O)c12`, the viability is 78.5%.
Still for that read-out and setting: the same measure for `Cc1ccccc1NC(=O)C1CCCN(S(=O)(=O)c2cnc[nH]2)C1` (centres undefined): 102%.
For `O=C(NCc1ccc(F)cc1)c1cc2ccccn2n1`, the viability is 99%.
On the same count and under the same terms, the same measure for `CCCNC(=O)C1CCN(S(=O)(=O)c2ccc3nc4c(c(C(=O)O)c3c2)CCCCC4)CC1`: 108%.
Regarding `COc1ccc2[nH]c(C)c(CCN3C(=O)OC(C)(C)C3(C)O)c2c1` (centres undefined), the viability is 107%.
Still for that read-out and setting: the same measure for `COc1ccc(N(CC(=O)Nc2ccc3c(c2)OCO3)S(=O)(=O)c2c(C)nn(C)c2C)cc1`: 93.3%; for `Cc1onc(-c2ccccc2Cl)c1C(=O)Nc1cnn(Cc2ccccc2)c1`: 83.2%; for `CCOCCCNC(=O)CN1CCN(Cc2ccccc2C)C1=O`: 94.7%.
Consider `CCN1C(=O)c2cccc3c(NC(=O)c4ccc(S(=O)(=O)N(C)C)cc4)ccc1c23`, for which the viability is 73.5%.
Turning to `O=C(Nc1cccc2ccccc12)c1ccc(Br)o1`, the viability is 94.3%.
Still for that read-out and setting: the same measure for `c1ccc(-c2cn3cccnc3n2)cc1`: 110%.

A further test in a line: viability of PTEN-null HCT116 cells – cell-based, HCT116 clonal line, CellTiter-Glo, pilot screen (AID 824).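 Also: 0% = 20 µM Hyamine control and 100% = vehicle cell control.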 The note with it: HCT116 PTEN-deleted viability, 60 h, at 10 µM, stronger effect = lower value.
`COc1cccc(C2=NOC(C(=O)N3CCN(c4ccccc4)CC3)C2)c1OC` (centres undefined): the viability is 96.5%.
Turning to `O=C(Nc1ccc2c(c1)OCO2)c1ccc(CN2CCOCC2)cc1`, the viability is 81.5%.
On to `O=C(Cn1nc(Cc2ccncc2)c2ccccc2c1=O)N1CCc2ccccc2C1`, for which the viability is 103%.
In the case of `CCOCCCNC(=O)c1ccc2c(c1)N(Cc1ccccc1)C(=O)CS2=O` (centres undefined), the viability is 93.1%.
Take `CS(=O)(=O)Nc1ccccc1C(=O)O`: the viability is 97.6%.
For the compound `CCOC(=O)N1CCC(Nc2ncnc3c2cnn3-c2ccc(C)cc2C)CC1`, the viability was 67.4%.
Still for that read-out and setting: in the case of `CC1(C)C(c2ccccc2)=NC(c2ccccc2)N1O` (centres undefined) it was 96.5%; in that of `O=C(CS(=O)(=O)Cc1ccccc1)Nc1nc2ccccc2s1`, 97.1%; in that of `CCOC(=O)N1CCN(C(=O)COc2ccc(S(=O)(=O)NC(C)C)cc2)CC1`, 93%.
Still for that read-out and setting: in the case of `COc1ccc(N2CCN(CCNC(=O)CCS(=O)(=O)c3cccc4nsnc34)CC2)cc1` it was 95.2%; in that of `COc1cccc(C2CC(=O)Nc3c2c(=O)n(C)c(=O)n3C)c1OC` (centres undefined), 95.9%; in that of `CCN1C(=O)c2ccccc2S(=O)c2ccc(C(=O)NC3CC3)cc21` (centres undefined), 95.3%.
For `CCOC(=O)CCc1c(C)nc2cc(-c3ccc(F)cc3)[nH]n2c1=O`, the viability is 95.1%.
Same read-out and setting: in the case of `CCC(C)(C(=O)NC1CCCC1)N(Cc1cccs1)C(C)=O` (centres undefined) it was 96.3%.
Consider `COc1ccccc1NC(=O)C1(C)Cc2ccccc2C(=O)O1` (centres undefined), for which the viability is 99.8%.
With `COC(=O)c1sc(NC(=O)COc2ccccc2OC)nc1C`, the viability is 101%.
Still for that read-out and setting: in the case of `O=C(Nc1ccc2c(c1)OCCO2)NC1CCCCC1` it was 85.5%; in that of `c1ccc2c(c1)nc(NCCN1CCOCC1)c1nncn12`, 103%.
In the case of `O=C(c1ccc(Br)cc1)N1CCN(S(=O)(=O)c2ccccc2)CC1`, the viability is 90.4%.
Same read-out and setting: the same measure for `C/C=C/Cn1c(SCCCc2ccccc2)nc2c1c(=O)[nH]c(=O)n2C`: 52.6%.
With `O=c1c2ccccc2nc(SCc2nc(-c3ccccc3)no2)n1-c1ccc(F)cc1`, the viability was 68.6%.
With `Cn1c(=O)c2c(nc3sccn32)n(C)c1=O`, the viability was 99.4%.
Same read-out and setting: in the case of `CCCCOc1ccc(-c2ncc(Cl)cn2)cc1` it was 96.8%; in that of `CCOC(=O)c1ccc(N2Cc3cc(C)c(C)cc3C2)cc1O`, 93.8%.
In the case of `O=C(CSc1nc(-c2ccco2)cc(C(F)(F)F)n1)NCCCn1ccnc1`, the viability was 96.3%.
On the same count and under the same terms, in the case of `COc1cccc(NC(=O)CSc2nnc(Cc3cccn3C)n2-c2ccc(F)cc2)c1` it was 90.1%; in that of `CCOC(=O)c1ccc(-n2c(C)nc3c(cnn3-c3ccccc3C)c2=O)cc1`, 91%; in that of `CCOC(=O)C1=C(C)N(C)C(=O)NC1c1ccccc1OC` (centres undefined), 93.4%.
Same read-out and setting: in the case of `Cc1ccc(CSc2nc3c(c(=O)[nH]2)CCC3)cc1` it was 92.9%; in that of `CCOC(=O)c1c(C)n(C)c2c(C)cc(O)c(OC(C)=O)c12`, 86.8%.
Still for that read-out and setting: in the case of `Cc1ccccc1NC(=O)C1CCCN(S(=O)(=O)c2cnc[nH]2)C1` (centres undefined) it was 101%.
With `O=C(NCc1ccc(F)cc1)c1cc2ccccn2n1`, the viability was 89.8%.
As for `CCCNC(=O)C1CCN(S(=O)(=O)c2ccc3nc4c(c(C(=O)O)c3c2)CCCCC4)CC1`, the viability was 103%.
Same read-out and setting: the same measure for `COc1ccc2[nH]c(C)c(CCN3C(=O)OC(C)(C)C3(C)O)c2c1` (centres undefined): 96.4%; for `COc1ccc(N(CC(=O)Nc2ccc3c(c2)OCO3)S(=O)(=O)c2c(C)nn(C)c2C)cc1`: 90.5%.
Consider `Cc1onc(-c2ccccc2Cl)c1C(=O)Nc1cnn(Cc2ccccc2)c1`, for which the viability is 73%.
As for `CCOCCCNC(=O)CN1CCN(Cc2ccccc2C)C1=O`, the viability was 86.8%.
For `CCN1C(=O)c2cccc3c(NC(=O)c4ccc(S(=O)(=O)N(C)C)cc4)ccc1c23`, the viability is 75.8%.
Same read-out and setting: in the case of `O=C(Nc1cccc2ccccc12)c1ccc(Br)o1` it was 90.8%; in that of `c1ccc(-c2cn3cccnc3n2)cc1`, 100%.
